Measured values: ChEMBL document CHEMBL3433997, “St. Jude Leishmania screening dataset” (2016)

Each compound was assayed against Solute carrier family 2, facilitated glucose transporter member 1 (Homo sapiens) (UniProt P11166) (assay: ST_JUDE_LEISH: Cytotoxicity at 2uM final concentration against transgenic Leishmania Mexicana promastigotes LmGLUT1 that are glucose transport deficient and complemented with the human glucose transporter GLUT1. Activity is measured by DNA content using SYBR green in vitro).
Sequence of Solute carrier family 2, facilitated glucose transporter member 1 (Homo sapiens) (P11166 whole entry): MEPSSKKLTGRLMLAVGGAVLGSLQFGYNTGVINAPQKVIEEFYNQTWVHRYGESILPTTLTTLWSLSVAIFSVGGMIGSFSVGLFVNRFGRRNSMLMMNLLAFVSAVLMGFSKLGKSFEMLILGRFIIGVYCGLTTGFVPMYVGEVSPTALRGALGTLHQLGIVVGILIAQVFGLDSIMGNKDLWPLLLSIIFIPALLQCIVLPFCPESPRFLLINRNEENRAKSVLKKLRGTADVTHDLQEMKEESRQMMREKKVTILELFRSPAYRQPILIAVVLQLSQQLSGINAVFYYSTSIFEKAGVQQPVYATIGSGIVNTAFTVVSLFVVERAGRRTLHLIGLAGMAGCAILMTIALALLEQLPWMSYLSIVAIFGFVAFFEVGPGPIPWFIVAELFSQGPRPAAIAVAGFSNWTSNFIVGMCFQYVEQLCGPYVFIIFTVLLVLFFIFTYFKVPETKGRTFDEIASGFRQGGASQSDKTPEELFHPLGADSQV
Type: functional

| Compound | inhibition [%] |
| --- | --- |
| O=C(NCc1ccc(C(=O)N2CCC(N3CCCCC3)CC2)cc1)c1cc(-c2cccc(C(F)(F)F)c2)ccc1O | 7.73 |
| Cc1cc(=NN=Cc2ccc(Cl)cc2)c2cc(F)ccc2[nH]1 | -0.08 |
| Cn1cncc1C(=O)Nc1cccc(-c2cccc(-c3nc4cc(C(F)(F)F)ccc4[nH]3)c2)c1 | -1.02 |
| O=C(/C=C/c1ccc(Cl)c(Cl)c1)N1CCC(NCc2c[nH]c3ccccc23)CC1 | 1.33 |
| COc1ccc2ncc(F)c([C@H](O)CN3CCC(NCc4cc5c(cn4)OCCO5)CC3)c2c1 | 6.21 |
| CC(C)c1ccc(NC(=O)c2ccc(NCCCN(C)Cc3ccccc3)c([N+](=O)[O-])c2)cc1 | 0.47 |
| O=C(Nc1cc(F)cc(F)c1)N[C@H]1CCN(CCCCCNC(=O)C2CC2c2ccc(Cl)c(Cl)c2)C1 (stereo not given in full) | -0.04 |
| COc1ccc(-c2ccc(NC(=O)c3ccc(C#N)cc3)cc2)cc1CNC(C)C | 4.24 |
| CN1CCC(N2CCN(Cc3cccc(-c4ccc(-c5nc6cc(F)ccc6[nH]5)cc4)c3)CC2)CC1 | 2.43 |
| Cc1cc(-c2nc3ccc(C(=O)NCc4ccccc4)cc3n2C2CCN(C(=O)c3ccc(-c4ccccc4)cc3)CC2)ccn1 | 1.02 |
| Fc1cc(Cl)ccc1Nc1ccnc2cc(-c3scnc3CNCCN3CCOCC3)ccc12 | 2.02 |
| COc1ccc(NC(=O)Nc2nc(-c3ccc(Cl)c(C)c3)cs2)cc1N1CCN(C)CC1 | 0.68 |
| Cc1cc(O)c(C(C)C)cc1C1(c2cc(C(C)C)c(O)cc2C)OC(=O)c2ccccc21 | 8.43 |
| COc1ccc2nc3cc(Cl)ccc3c(Nc3ccc(Sc4ccc(Nc5c6ccc(Cl)cc6nc6ccc(OC)cc56)cc4)cc3)c2c1 | 3.47 |
| CCN(CCCN1CCCCC1)c1cc(C)nc(Nc2cccc(C(F)(F)F)c2)n1 | -5.65 |
| COc1ccc2nc3cc(Cl)ccc3c(NCCN(C)C)c2c1 | 7.53 |
| COc1ccc(-c2ccc(CNCc3ccccc3)cc2)cc1S(=O)(=O)NCCN1CCCC1 | 4.97 |
| Cn1c(N)c(N=O)c(=O)[nH]c1=O | 1.53 |
| COc1cccc2sc(Nc3nc(-c4ccccn4)cs3)nc12 | 0.13 |
| Cc1ccc(CCNCC(O)c2cccc(C(F)(F)F)c2)cc1 (stereo not given) | 0.25 |

| Compound | inhibition [%] |
| --- | --- |
| O=C(Cn1c(SCc2cccc(F)c2F)cc(=O)c2ccccc21)N(Cc1ccc(-c2ccc(C(F)(F)F)cc2)cc1)C1CCN(CCO)CC1 | -0.08 |
| Cc1cc(Nc2ccc(O)cc2)nc2cc(O)ccc12 | 3.16 |
| Cc1nnsc1C(=O)Nc1ccc(-c2ccc(-c3nc4ccccc4[nH]3)s2)cc1 | 4.65 |
| O=S(=O)(Nc1ccc(CCN2CCC(N3CCCCC3)CC2)cc1)c1ccc2ccccc2c1 | 4.91 |
| CC1CN(Cc2cccc(-c3ccc(-c4nc5cc(F)ccc5[nH]4)cc3)c2)CC(C)O1 (stereo not given) | 3.14 |
| CCCC[C@@H](C(=O)NCCc1ccc(Cl)cc1)N1C(=O)CCC1C(=O)Nc1ccc(Cl)c(Cl)c1 (stereo not given in full) | -0.33 |
| Oc1ccc2[nH]cc(C3CCN(CCC(c4ccccc4)c4ccccc4)CC3)c2c1 | 4.66 |
| CC(C)(C(=O)Nc1ccc(N2CCC3(CCCN(CC4CC4)C3)CC2)c(Cl)c1)c1cccc(C(F)(F)F)c1 | 0.2 |
| CO/C(=C\C=C\c1cc2cc(Cl)c(Cl)cc2[nH]1)C(=O)NC1CC2CCC(C1)N2C (stereo not given) | 0.15 |
| Cc1ccc(-c2cc(C(=O)Nc3ccc(S(=O)(=O)N4CCCCC4)cc3)[nH]n2)c(O)c1 | 0.86 |
| CC(C)NCc1cccc(-c2cccc(-c3nc4cc(F)ccc4[nH]3)c2)c1 | 14.2 |
| CC(C)CN1C(=O)c2ccccc2C(C(=O)Nc2cccc(C#N)c2)C1c1cccs1 (stereo not given) | -0.23 |
| CC(C)NCc1ccc(-c2ccc(CN3CCCC(c4ccccc4)C3)cc2)c(C(=O)NCC2CCCCC2)c1 (stereo not given) | -0.28 |
| C=CCc1cc(Cc2cnc(N)nc2N)c2ccc(C)nc2c1OC | 8.65 |
| CNC(=O)C1Cc2c([nH]c3ccc(Br)cc23)C2(CCN(CCc3ccccc3)CC2)N1 (stereo not given) | 5.38 |
| COc1ccc2nccc(N3CCC(NCCNCc4ccc5c(n4)NC(=O)CO5)C3)c2n1 (stereo not given) | 1.29 |
| CN1CCCc2ccc(NC(=O)c3ccc(-c4cc(C(F)(F)F)nn4C)s3)cc2C1 | 2.28 |
| COc1ccccc1C(=O)C1CCCN(C(=O)c2ccccc2C(F)(F)F)C1 (stereo not given) | -0.79 |
| COc1cc2c(C3CCN(CC4CCN(C(=O)/C=C/c5ccc(Cl)c(Cl)c5)CC4)CC3)c[nH]c2cn1 | 2.4 |
| O=C1CCCN1CCCNCc1cccc(-c2ccc(-c3nc4cc(C(F)(F)F)ccc4[nH]3)s2)c1 | 4.12 |

These compounds were tested against Hexose transporter 1 (Plasmodium falciparum) (UniProt O97467) (assay: ST_JUDE_LEISH: Cytotoxicity at 2uM final concentration against transgenic Leishmania Mexicana promastigotes LmPfHT that are glucose transport deficient and complemented with the Plasmodium falciparum hexose transporter. Activity is measured by DNA content using SYBR green in vitro).
Type: functional

| Compound | inhibition [%] |
| --- | --- |
| O=C(NCc1ccc(C(=O)N2CCC(N3CCCCC3)CC2)cc1)c1cc(-c2cccc(C(F)(F)F)c2)ccc1O | 6.4 |
| Cc1cc(=NN=Cc2ccc(Cl)cc2)c2cc(F)ccc2[nH]1 | 0.68 |
| Cn1cncc1C(=O)Nc1cccc(-c2cccc(-c3nc4cc(C(F)(F)F)ccc4[nH]3)c2)c1 | 2.87 |
| O=C(/C=C/c1ccc(Cl)c(Cl)c1)N1CCC(NCc2c[nH]c3ccccc23)CC1 | 1.05 |
| COc1ccc2ncc(F)c([C@H](O)CN3CCC(NCc4cc5c(cn4)OCCO5)CC3)c2c1 | 6.52 |
| CC(C)c1ccc(NC(=O)c2ccc(NCCCN(C)Cc3ccccc3)c([N+](=O)[O-])c2)cc1 | -1.98 |
| O=C(Nc1cc(F)cc(F)c1)N[C@H]1CCN(CCCCCNC(=O)C2CC2c2ccc(Cl)c(Cl)c2)C1 (stereo not given in full) | 0.55 |
| COc1ccc(-c2ccc(NC(=O)c3ccc(C#N)cc3)cc2)cc1CNC(C)C | 3.24 |
| CN1CCC(N2CCN(Cc3cccc(-c4ccc(-c5nc6cc(F)ccc6[nH]5)cc4)c3)CC2)CC1 | 3.05 |
| Cc1cc(-c2nc3ccc(C(=O)NCc4ccccc4)cc3n2C2CCN(C(=O)c3ccc(-c4ccccc4)cc3)CC2)ccn1 | -0.07 |
| Fc1cc(Cl)ccc1Nc1ccnc2cc(-c3scnc3CNCCN3CCOCC3)ccc12 | 1.16 |
| COc1ccc(NC(=O)Nc2nc(-c3ccc(Cl)c(C)c3)cs2)cc1N1CCN(C)CC1 | 3.54 |
| Cc1cc(O)c(C(C)C)cc1C1(c2cc(C(C)C)c(O)cc2C)OC(=O)c2ccccc21 | 6.64 |
| COc1ccc2nc3cc(Cl)ccc3c(Nc3ccc(Sc4ccc(Nc5c6ccc(Cl)cc6nc6ccc(OC)cc56)cc4)cc3)c2c1 | 4.48 |
| CCN(CCCN1CCCCC1)c1cc(C)nc(Nc2cccc(C(F)(F)F)c2)n1 | 2.63 |
| COc1ccc2nc3cc(Cl)ccc3c(NCCN(C)C)c2c1 | 5.07 |
| COc1ccc(-c2ccc(CNCc3ccccc3)cc2)cc1S(=O)(=O)NCCN1CCCC1 | 1.92 |
| Cn1c(N)c(N=O)c(=O)[nH]c1=O | 0.51 |
| COc1cccc2sc(Nc3nc(-c4ccccn4)cs3)nc12 | 1.96 |
| Cc1ccc(CCNCC(O)c2cccc(C(F)(F)F)c2)cc1 (stereo not given) | 1.08 |

| Compound | inhibition [%] |
| --- | --- |
| O=C(Cn1c(SCc2cccc(F)c2F)cc(=O)c2ccccc21)N(Cc1ccc(-c2ccc(C(F)(F)F)cc2)cc1)C1CCN(CCO)CC1 | -0.44 |
| Cc1cc(Nc2ccc(O)cc2)nc2cc(O)ccc12 | 1.93 |
| Cc1nnsc1C(=O)Nc1ccc(-c2ccc(-c3nc4ccccc4[nH]3)s2)cc1 | 1.4 |
| O=S(=O)(Nc1ccc(CCN2CCC(N3CCCCC3)CC2)cc1)c1ccc2ccccc2c1 | 11.2 |
| CC1CN(Cc2cccc(-c3ccc(-c4nc5cc(F)ccc5[nH]4)cc3)c2)CC(C)O1 (stereo not given) | 1.73 |
| CCCC[C@@H](C(=O)NCCc1ccc(Cl)cc1)N1C(=O)CCC1C(=O)Nc1ccc(Cl)c(Cl)c1 (stereo not given in full) | 2.4 |
| Oc1ccc2[nH]cc(C3CCN(CCC(c4ccccc4)c4ccccc4)CC3)c2c1 | 3.07 |
| CC(C)(C(=O)Nc1ccc(N2CCC3(CCCN(CC4CC4)C3)CC2)c(Cl)c1)c1cccc(C(F)(F)F)c1 | -0.12 |
| CO/C(=C\C=C\c1cc2cc(Cl)c(Cl)cc2[nH]1)C(=O)NC1CC2CCC(C1)N2C (stereo not given) | 1.93 |
| Cc1ccc(-c2cc(C(=O)Nc3ccc(S(=O)(=O)N4CCCCC4)cc3)[nH]n2)c(O)c1 | 1.9 |
| CC(C)NCc1cccc(-c2cccc(-c3nc4cc(F)ccc4[nH]3)c2)c1 | 11.4 |
| CC(C)CN1C(=O)c2ccccc2C(C(=O)Nc2cccc(C#N)c2)C1c1cccs1 (stereo not given) | -1.39 |
| CC(C)NCc1ccc(-c2ccc(CN3CCCC(c4ccccc4)C3)cc2)c(C(=O)NCC2CCCCC2)c1 (stereo not given) | -0.36 |
| C=CCc1cc(Cc2cnc(N)nc2N)c2ccc(C)nc2c1OC | 6.7 |
| CNC(=O)C1Cc2c([nH]c3ccc(Br)cc23)C2(CCN(CCc3ccccc3)CC2)N1 (stereo not given) | 3.44 |
| COc1ccc2nccc(N3CCC(NCCNCc4ccc5c(n4)NC(=O)CO5)C3)c2n1 (stereo not given) | 1.28 |
| CN1CCCc2ccc(NC(=O)c3ccc(-c4cc(C(F)(F)F)nn4C)s3)cc2C1 | 1.85 |
| COc1ccccc1C(=O)C1CCCN(C(=O)c2ccccc2C(F)(F)F)C1 (stereo not given) | -0.77 |
| COc1cc2c(C3CCN(CC4CCN(C(=O)/C=C/c5ccc(Cl)c(Cl)c5)CC4)CC3)c[nH]c2cn1 | -0.95 |
| O=C1CCCN1CCCNCc1cccc(-c2ccc(-c3nc4cc(C(F)(F)F)ccc4[nH]3)s2)c1 | 3.19 |
